Active and inactive are the calls of the source. Where a call stands in place of a potency, no number is given. Calls follow the shape of the dose curve; as a rule, active = well fitted activation curve with a large enough effect in the repeat runs; inconclusive = weak or mixed curves; inactive = flat fitted curve, though single readings scatter.
test: A CellTox Green Cytotoxicity Assay to monitor cytotoxicity in HEK293 cells - 0 hour (AID 1224869); settings: CellTox Green fluorescence; series mostly up to 76.8 µM; also: nearly all actives have a fitted effect of over 50% in size
From the text: National Center for Advancing Translational Sciences [NCATS]
NIH Chemical Genomics Center [NCGC]
U.S. Environmental Protection Agency [EPA]
National Institutes of Environmental Health Sciences [NIEHS]
National Toxicology Program [NTP]
Cell-based models are critical for drug discovery. Determining the natural cytotoxic effects resulting from test compounds is an essential research activity. A CellTox Green Cytotoxicity Assay to monitor cytotoxicity in real time of continues cell culture during 40 hours of the compound treatment was used to screen Tox21 10K library compounds in Hek293 cells. CellTox Green Cytotoxicity Assay is a nonlytic, homogeneous, biofluorescent method to measure cytotoxicity in cell culture after experimental manipulation. The assay system uses a proprietary asymmetric cyanine dye that is excluded from viable cells but preferentially stains the dead cell's DNA. […] Viable cells produce no appreciable increases in fluorescence. Therefore, the fluorescence signal produced by the binding interaction with dead cell DNA is proportional to cytotoxicity.
The mixture of Hek293 cell suspension and reagents were dispensed at 600cells/6 ul/well in 1536-well tissue culture treated black solid bottom plates using a Multidrop dispenser. After the assay plates were incubated at a 37 C/5% CO2 incubator for 5 hours, 23 nL of compounds dissolved in DMSO, positive and negative controls was transferred to the assay plate by a pintool work station. The plates were incubated at 37 C for 40 hours. The fluorescence intensity were measured at 0h, 8h, 16h, 24h, 32h and 40h time points using ViewLux plate reader during compound treatment.

| Structure (SMILES) | Potency | cytotoxicity |
| --- | --- | --- |
| CCC(C)C1CCCCC1=O (stereo not given) | inactive | – |
| COc1ccccc1OCC(O)CN1CCN(CC(=O)Nc2c(C)cccc2C)CC1 (stereo not given) | inactive | – |
| Cc1c(O)cccc1O | inactive | – |
| CCOC(=O)CCC(C)=O | inactive | – |
| O=C1CCCC(=O)C1 | inactive | – |
| COc1cc(C(=O)N2CCCCCCC2)cc(OC)c1OC | inactive | – |
| CCC=O | inactive | – |
| C[N+](C)(C)CC(O)CC(=O)[O-] (stereo not given) | inactive | – |
| C=CCCCCCCCCC=O | inactive | – |
| CC(C)CNCC(C)C | inactive | – |
| NC(CSCC(=O)O)C(=O)O (stereo not given) | inactive | – |
| OCCCC1CCCCC1 | inactive | – |
| COc1ccc2c(c1)c(CC(=O)OCC(=O)O)c(C)n2C(=O)c1ccc(Cl)cc1 | inactive | – |
| CN(C(=O)c1c(O)c2ccccc2n(C)c1=O)c1ccccc1 | inactive | – |
| CC(=O)OCC(CCn1cnc2cnc(N)nc21)COC(C)=O | inactive | – |
| CN1CC(=O)NC1=N | inactive | – |
| CC(C)NCCCC1(C(N)=O)c2ccccc2-c2ccccc21 | inactive | – |
| CC/C=C\CCOC(C)=O | inactive | – |
| CCN(Cc1ccncc1)C(=O)C(CO)c1ccccc1 (stereo not given) | inactive | – |
| COC(=O)CC(C)=O | inactive | – |

| Structure (SMILES) | Potency | cytotoxicity |
| --- | --- | --- |
| CCCCC/C=C\CCC=O | inactive | – |
| O=[N+]([O-])c1ccc(F)cc1F | inactive | – |
| Nc1cc(=O)[nH]c(N)n1 | inactive | – |
| CCOC(=O)CC(C)=O | inactive | – |
| CC(C)(C)c1ccc(O)c(O)c1 | inactive | – |
| Nc1c[n+](N2CCOCC2)no1 | inactive | – |
| COC(=O)c1ccc(C)cc1C1=NC(C)(C(C)C)C(=O)N1 (stereo not given) | inactive | – |
| CC[N+](C)(C)c1cccc(O)c1 | inactive | – |
| CCC(C)S (stereo not given) | – | -0.294% [at 2.72 µM] (inactive) |
| CO[Si](CCCOCC1CO1)(OC)OC (stereo not given) | inactive | – |
| O=c1cc(CO)occ1O | inactive | – |
| OCCOc1ccc(OCCO)cc1 | inactive | – |
| CCCCC(CC)COC(=O)c1ccccc1O (stereo not given) | inactive | – |
| CC(C)(CC(=O)O)C(=O)O | inactive | – |
| CCN1CCC[C@H]1CNC(=O)c1cc(S(N)(=O)=O)ccc1OC | inactive | – |
| CCOC(=O)C(=O)OCC | inactive | – |
| CCCCNC(=O)NCCCC | inactive | – |
| COCCc1ccc(OCC(O)CNC(C)C)cc1 (stereo not given) | inactive | – |
| OC1CCCCC1c1ccccc1 (stereo not given) | inactive | – |
| Cn1c(N)c(N=O)c(=O)n(C)c1=O | inactive | – |

— PubChem BioAssay (Tox21)
